Experimental data taken from PubChem BioAssay AID1259343 (VanderVen Lab, College of Veterinary Medicine, Cornell …, 2017).
The whole screen tested about 6,200 compounds, of which about 2,900 (47%) were called active. So high a share suggests a set chosen from earlier hits. The list shows a part of the results. Unmarked numbers belong to inactive results. Rule as the data show it: active = inhibition above about 50%; inactive = the rest.

Assay: Mycobacterium tuberculosis growth inhibition, primary screen (AID 1259343)
Settings: inhibition: at 10 µM, active compounds read high; outcome: 10 uM
For CC(C)Oc1ccc(Nc2nccc3[nH]c(-c4ccccc4)cc23)cc1, the inhibition was 92.6% (active).
With CCNC(=S)Nc1ccc(NC(=S)NCC)cc1 the inhibition was 63.7% (active).
In the case of COc1cccc(-c2cnnc(N3CCC(c4ccccc4F)C3)n2)c1 (stereo not given), the inhibition is reported as 41.2%.
Work on O=C(NC1CCc2ccccc21)c1ccc(-c2ccc3c(c2)OCCO3)s1 (stereo not given) yielded an inhibition of 34.8%.
Work on O=C(NCC(F)(F)F)c1cc(-c2ccccc2Cl)n[nH]1 yielded an inhibition of 30.1%.
For COc1cc(NC(=O)c2ccc(C)s2)cc(OC)c1OC, the inhibition was 6.84%.
In the case of Cc1ccc(-c2c[nH]n3c(=O)cc(C(C)(C)C)nc23)cc1, the inhibition is reported as 98.8% (active).
Compound O=c1ccc(-c2cccc(Br)c2)nn1Cc1cccc(F)c1 has an inhibition of 48.5%.
With Cc1cccc(N2CCN(C(C)C(=O)Nc3cc(C)on3)CC2)c1 (stereo not given) the inhibition was 85.9% (active).
With COc1ccccc1NC(=S)N=C1CCN(c2ccccc2)N1 the inhibition was 19.3%.
With CCCCc1ccc(NC(=O)CSc2n[nH]c(=O)c3cc(-c4ccco4)nn23)cc1 the inhibition was 98.1% (active).
In the case of O=C(Cc1ccc(-c2ccccc2)cc1)NCC(c1ccsc1)N1CCCC1 (stereo not given), the inhibition is reported as 37.7%.
In the case of CC(CCc1ccccc1)NC(=O)c1c(O)nc2sccn2c1=O (stereo not given), the inhibition is reported as 62.6% (active).
Work on FC(F)(F)c1cc(NCC2CC2)c2ccccc2n1 yielded an inhibition of 8.13%.
With COc1ccc(-n2nnc3c(SCC(=O)Nc4ccccc4)ncnc32)cc1 the inhibition was 68.2% (active).
For O=C(Nc1ccc(F)cc1F)N1CCC(Cc2ccc(-n3cccc3)cc2)CC1, the inhibition was 51% (active).
In the case of CN(Cc1cc(-c2ccccc2)no1)Cc1cccc2nonc12, the inhibition is reported as 27.9%.
Compound COc1ccc(CN(C)C(=O)Nc2ccc(C)cc2)c(OC)c1 has an inhibition of -33.2%.
With CCc1cc(=O)[nH]c(-n2nc(C)cc2NC(=O)C2CC(=O)N(c3ccc(C)c(C)c3)C2)n1 (stereo not given) the inhibition was 101% (active).
CC(Sc1n[nH]c(-c2cccs2)n1)c1ccc(F)cc1F (stereo not given) gave an inhibition of 10.1%.
For CCOC(=O)C(C#N)=NNc1sc(C(=O)OCC)c(C)c1C(=O)OCC, the inhibition was -20.8%.
For O=S(=O)(Nc1nc2ccccc2s1)c1ccc(Br)s1, the inhibition was 70.2% (active).
Compound O=C(CSc1ncnc2c1oc1ccccc12)Nc1ccc2c(c1)OCO2 has an inhibition of 47.2%.
CNc1nnc(SCc2sc3ccccc3c2Cl)s1 gave an inhibition of 48.5%.
For N#CC(C#N)=C1C=C2C=C(N3CCCCC3)CCC2CC1 (stereo not given), the inhibition was 49%.
With Cc1cc(NC(=O)CNCc2csc(-c3cnccn3)n2)ccc1Cl the inhibition was 77.5% (active).
With CCCc1cc(N2CC(C)CC(C)C2)n2nc3nc(C)cc(C)c3c2n1 (stereo not given) the inhibition was -1.46%.
With Cc1cc(=O)[nH]c(-n2nc(C)cc2NC(=O)Cc2cccc3ccccc23)n1 the inhibition was 102% (active).
In the case of Brc1ccc(Oc2nnc(-c3ccccc3)s2)cc1, the inhibition is reported as 43.2%.
In the case of O=C(c1ccc2oc(CCCc3ccccc3)nc2c1)N1CCCCO1, the inhibition is reported as 50.9% (active).
With CCCCCN(C)C(=O)c1cc(-c2ccc3ccccc3c2)on1 the inhibition was 94% (active).
In the case of CN(Cc1ccc(C#N)cc1)C(=O)CCc1ccc(C(C)(C)C)cc1, the inhibition is reported as 74.3% (active).
In the case of COc1c(Cl)cc(C(=O)NCC(c2cccc(F)c2)N(C)C)cc1Cl (stereo not given), the inhibition is reported as -3.98%.
Compound N#CC(C(=O)C1c2ccccc2-c2ccccc21)c1nc2ccccc2s1 (stereo not given) has an inhibition of 33.3%.
For CCC(C)C(=O)Nc1nc(-c2ccc(Cl)cc2)c(C)s1 (stereo not given), the inhibition was 70.1% (active).
With CC1(C)C(C(Cl)Cl)C2(Cl)C(Cl)C(Cl)C1(Cl)C2(Cl)Cl (stereo not given) the inhibition was 76.2% (active).
In the case of Cc1ccc(NC(=O)CN2CSCC2=O)cc1OCC(F)F, the inhibition is reported as 81.5% (active).
In the case of CC1(C(=O)Nc2nc(-c3cccc(Cl)c3)ns2)CCOCC1, the inhibition is reported as 89.4% (active).
Work on COc1cc(C(=O)C=Cc2ccc(OC(F)F)cc2)ccc1O yielded an inhibition of 17.6%.
For Cc1nnc(Sc2cc(=O)oc3ccccc23)s1, the inhibition was 99.2% (active).
In the case of CCc1ccc(CN(C)Cc2nc(COc3ccccc3)no2)nc1, the inhibition is reported as 93.7% (active).
With COc1cccc(OCCCOc2cccc(Cl)c2Cl)c1 the inhibition was 61.9% (active).
Compound CC1CCC(C(C)C)C(OC(=O)Cn2c(-c3ccccc3)[n+](C)c3ccccc32)C1 (stereo not given) has an inhibition of 36.3%.
Work on O=C1NC2(CCN(C(=O)Nc3ccc(C(F)(F)F)cc3)CC2)Nc2cc(Cl)ccc21 yielded an inhibition of -1.82%.
For C=Cc1ccc(C(=O)N2CCCC(Nc3ccc(F)cc3)C2)cc1 (stereo not given), the inhibition was 75.9% (active).
For O=C(CC(O)(c1ccccc1)C(F)(F)F)N1CCN(Cc2ccc(Cl)cc2)CC1 (stereo not given), the inhibition was 53.2% (active).
CCOC(=O)C1=C(C)N(c2ccc3c(c2)OCCO3)C(=S)NC1c1cccc(F)c1 (stereo not given) showed an inhibition of 1.48%.
With c1ccc2c(c1)CCC(=NNc1nc3ccccc3s1)C2 the inhibition was 48.5%.
For CC(C)c1cccc(-c2nc3c(NCc4ccccn4)nccc3[nH]2)c1, the inhibition was 82.7% (active).
For FC(F)(F)c1cc(Nc2ncnc3sccc23)ccc1Br, the inhibition was 23.6%.
In the case of Cc1ccc(-c2cnc(C(O)c3cc(C)cc(C)c3)[nH]2)cc1 (stereo not given), the inhibition is reported as 61.7% (active).
Compound Cc1cccc(OCCCn2c(=O)oc3ccccc32)c1 has an inhibition of -23.7%.
In the case of COc1ccc(C=NOCc2ccc(Cl)c(Cl)c2)c(OC)c1, the inhibition is reported as 32.8%.
Work on CCc1ccsc1CNC(=O)c1sccc1Br yielded an inhibition of 24.1%.
With CCc1nnc(NC(=O)c2ccc(O)c(Cl)c2)s1 the inhibition was 81.3% (active).
O=C(N/N=C1/CCSc2c(F)cccc21)c1ccccc1 showed an inhibition of 38%.
For FC(F)(F)c1cccc(N2CCC(N=Cc3ccccc3C(F)(F)F)=N2)c1, the inhibition was 50.2% (active).
With Cc1ccc(C(=O)N2CCCN(C(=O)OC(C)(C)C)CC2)cc1S(C)(=O)=O the inhibition was 74.7% (active).
In the case of CCc1c(C)nc(-n2nc(C)cc2NC(=O)c2cc3ccccc3o2)[nH]c1=O, the inhibition is reported as -38.5%.
For Cc1n[nH]c(C)c1CCCCCCOc1ccc(F)cc1, the inhibition was 87.3% (active).
In the case of Cc1ccc(-c2noc(CC#N)n2)cc1, the inhibition is reported as 77.1% (active).
CCCCC/C=C\C/C=C\C/C=C\CCCCC(=O)N1CCN(Cc2cc(=O)c(OCc3cccc(F)c3)co2)CC1 showed an inhibition of 16.1%.
In the case of O=C(O)c1csc(-c2cnn(-c3ccccc3)n2)n1, the inhibition is reported as 33.6%.
N#Cc1cnc(N(Cc2cccc(O)c2)CC2CC2)c(Cl)c1 showed an inhibition of -4.43%.
With Cc1ccc(NC(=O)c2cnc3cc(C(=O)N(C)C)n(C)c3c2)cc1Cl the inhibition was 84.7% (active).
